Inconclusive results are not listed. Unless noted, calls come from the whole dose curve; as a rule, active = well fitted curve in either direction with a large enough effect (not every such curve was filed as active); inconclusive = small, poorly fitted or top-dose-only effect, or another doubt; inactive = flat fitted curve, though single readings scatter.
Tests used:
[1] = AP1 Signaling Pathway (AID 357); settings: ME-180 AP-1-bla reporter, EGF-induced, beta-lactamase ratio, 5 h; at 17.2 µM (top of the series) unless noted;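 note: ME-180 reporter cells stimulated with EGF at its EC50 level; % is set by controls: 0 for no effect and ±100 for the full control effect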
Outline: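 A ratiometric CCF4 readout (405 nm excitation; 460 and 530 nm emission) quantified AP-1-driven beta-lactamase in ME-180 cells after 5 h with compound and EC50 EGF; AC50 values were derived for activators and inhibitors.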

[2] = NFAT Signaling Pathway (AID 444); settings: Jurkat NFAT-bla M1, carbachol, beta-lactamase ratio, 5 h; at 17.2 µM (top of the series) unless noted;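 note: carbachol stimulus at about its EC50 of 1 µM final; % is set by controls: 0 for no effect and ±100 for the full control effect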
Outline: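 Read-out: CCF4 FRET ratio (460 nm/530 nm) after 1 h RT dye loading, used for %activity and AC50 from titration series. Cells: Jurkat NFAT-β-lactamase/M1 line, treated with compound plus 1 uM carbachol for 5 h, 37 °C.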

[3] = Stat Signaling Pathway (AID 446); settings: ME-180 (cervical carcinoma) SIE beta-lactamase reporter, IL-6 stimulated, 5 h; at 17.2 µM (top of the series) unless noted;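 note: ME-180 cervical cancer cells given 40 pM IL-6 alongside compound; SIE-controlled beta-lactamase reporter measured as 460/530 nm FRET emission ratio; % is set by controls: 0 for no effect and ±100 for the full control effect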
Outline: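 Emission at 460 and 530 nm (excitation 405 nm) reports SIE-controlled beta-lactamase in ME-180 cells. Cells received compound with 40 pM IL-6 for 5 hrs at 37 C; data scaled between 300 pM IL-6 and 125 nM JAK-inhibitor controls.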

[4] = biological target: Glucocorticoid receptor (Homo sapiens) (UniProt P04150); test: GR-GFP Redistribution (AID 450;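 active = compounds whose dose series gives a full or clear partial fitted curve of increased nuclear translocation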; note: potency is the fitted concentration of half-maximal effect)
Chain of Glucocorticoid receptor (Homo sapiens) (P04150 whole entry, looked up): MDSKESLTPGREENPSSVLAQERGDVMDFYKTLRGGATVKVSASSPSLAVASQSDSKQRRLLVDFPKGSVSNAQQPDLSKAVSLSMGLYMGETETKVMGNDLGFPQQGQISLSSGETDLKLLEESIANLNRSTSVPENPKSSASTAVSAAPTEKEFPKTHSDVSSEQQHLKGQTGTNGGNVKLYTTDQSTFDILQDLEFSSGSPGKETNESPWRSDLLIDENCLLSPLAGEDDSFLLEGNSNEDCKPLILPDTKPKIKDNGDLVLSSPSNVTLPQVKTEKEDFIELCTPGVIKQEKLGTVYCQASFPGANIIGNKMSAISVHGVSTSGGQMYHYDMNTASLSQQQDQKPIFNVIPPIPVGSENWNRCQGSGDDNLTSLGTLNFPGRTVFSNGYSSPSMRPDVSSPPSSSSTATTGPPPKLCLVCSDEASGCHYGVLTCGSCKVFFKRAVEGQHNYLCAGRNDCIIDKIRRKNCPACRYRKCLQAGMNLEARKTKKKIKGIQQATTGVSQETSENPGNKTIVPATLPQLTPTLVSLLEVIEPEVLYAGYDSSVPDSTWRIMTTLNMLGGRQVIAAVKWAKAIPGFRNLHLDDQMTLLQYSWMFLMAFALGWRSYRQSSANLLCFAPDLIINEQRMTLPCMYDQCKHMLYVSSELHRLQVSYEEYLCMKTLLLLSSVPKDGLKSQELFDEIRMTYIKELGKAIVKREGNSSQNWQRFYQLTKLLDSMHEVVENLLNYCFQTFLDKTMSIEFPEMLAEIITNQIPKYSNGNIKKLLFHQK

N#Cc1ccc(-c2cccnc2)nc1SCC(=O)Nc1sc2c(c1C#N)CCC2
inactive: activity change, negative = inhibition [1] -1.23% | activity change, negative = inhibition [2] -7.12% | activity, negative = inhibition [3] -7.78% | Potency [4] > 20.6 µM

CC1(C)Cc2c(c(N3CCOCC3)nc3snc(Br)c23)CO1
inactive: activity change, negative = inhibition [1] -5.9% | activity change, negative = inhibition [2] -26.2% | activity, negative = inhibition [3] 13.2% | Potency [4] > 20.6 µM

CCCCOC(=O)CSC1=C(C#N)C(c2ccc3c(c2)OCO3)CC(=O)N1 (configuration not stated)
inactive: activity change, negative = inhibition [1] -13% | activity change, negative = inhibition [2] 19.6% | activity, negative = inhibition [3] -9.97% | Potency [4] > 20.6 µM

COc1ccc(CCNc2nc3c(c(=O)n(C)c(=O)n3C)n2C)cc1OC
inactive: activity change, negative = inhibition [1] -2.56% | activity change, negative = inhibition [2] 3.63% | activity, negative = inhibition [3] -0.466% | Potency [4] > 20.6 µM

C/C(NC(=O)c1cccs1)=C1\C(=O)C[C@@H]2[C@H]1C2(C)C
inactive: activity change, negative = inhibition [1] -9.31% | activity change, negative = inhibition [2] -25.4% | activity, negative = inhibition [3] -12.2% | Potency [4] > 20.6 µM

O=c1[nH]c2sc3c(c2c(=O)n1Cc1ccccc1)CCC3
inactive: activity change, negative = inhibition [1] -27.5% | activity change, negative = inhibition [2] 16.2% | activity, negative = inhibition [3] -5.31% | Potency [4] > 20.6 µM

C(=N\n1cnnc1)/c1cccc(Oc2ccccc2)c1
inactive: activity change, negative = inhibition [1] -3.86% | activity change, negative = inhibition [2] -2.39% | activity, negative = inhibition [3] -17.8% | Potency [4] > 20.6 µM

O=C(c1ccco1)N1CCN(CCOCCOc2cccc3ccccc23)CC1
inactive: activity change, negative = inhibition [1] 1.08% | activity change, negative = inhibition [2] -2.55% | activity, negative = inhibition [3] -10% | Potency [4] > 20.6 µM

c1ccc(-c2nnc3n2N=C(c2ccc4c(c2)OCO4)CS3)nc1
inactive: activity change, negative = inhibition [1] 2.99% | activity change, negative = inhibition [2] 19.9% | activity, negative = inhibition [3] -6.24% | Potency [4] > 20.6 µM

CN1CCN(c2nc(C(N)=O)cc(-c3ccccc3)n2)CC1
inactive: activity change, negative = inhibition [1] -1.1% | activity change, negative = inhibition [2] -3.4% | activity, negative = inhibition [3] 20.9% | Potency [4] > 20.6 µM

Cc1cc(O)c(C(C)C)cc1N=C1CSC(=O)N1
inactive: activity change, negative = inhibition [1] -11.9% | activity change, negative = inhibition [2] -9.06% | activity, negative = inhibition [3] -6.54% | Potency [4] > 20.6 µM

COc1cccc(C2C(C(=O)c3sc(C)nc3C)=C(O)C(=O)N2CCN2CCOCC2)c1OC (configuration not stated)
inactive: activity change, negative = inhibition [1] 3.76% | activity change, negative = inhibition [2] 12.8% | activity, negative = inhibition [3] 7.97% | Potency [4] > 20.6 µM

CCOC(=O)C1CCN(c2ncnc3c2cnn3-c2ccc(Cl)cc2)CC1
inactive: activity change, negative = inhibition [1] 0.357% | activity change, negative = inhibition [2] -16.1% | activity, negative = inhibition [3] 4.03% | Potency [4] > 20.6 µM

CCc1[nH]c(=O)c(C#N)c2c1CSC(C)(C)C2
inactive: activity change, negative = inhibition [1] 5.95% | activity change, negative = inhibition [2] 3.33% | activity, negative = inhibition [3] 9.69% | Potency [4] > 20.6 µM

CCCCC(CCC(=O)Nc1ccc(C(=O)OC)cc1)C(=O)O (configuration not stated)
inactive: activity change, negative = inhibition [1] 9.55% | activity change, negative = inhibition [2] 7.48% | activity, negative = inhibition [3] 8.56% | Potency [4] > 20.6 µM

COC(=O)c1c(-n2cnnn2)sc(C)c1C
inactive: activity change, negative = inhibition [1] -20.5% | activity change, negative = inhibition [2] 2.79% | activity, negative = inhibition [3] 6.13% | Potency [4] > 20.6 µM

Cc1ccc(-n2ncc3c(NCCCOC(C)C)ncnc32)c(C)c1
inactive: activity change, negative = inhibition [1] -18.8% | activity change, negative = inhibition [2] 25.7% | activity, negative = inhibition [3] -8.86% | Potency [4] > 20.6 µM

COC(=O)C(NC(C)=O)(Nc1nc2ccc(S(C)(=O)=O)cc2s1)C(F)(F)F (configuration not stated)
inactive: activity change, negative = inhibition [1] -0.134% | activity change, negative = inhibition [2] 7% | activity, negative = inhibition [3] -5.35% | Potency [4] > 20.6 µM

Cn1c(-n2c(-c3ccco3)nc3ccccc3c2=O)nc2ccccc21
inactive: activity change, negative = inhibition [1] -5.43% | activity change, negative = inhibition [2] -6.94% | activity, negative = inhibition [3] 9.91% | Potency [4] > 20.6 µM

CCN(CC)C(=O)C1CCN(c2ncnc3c2cnn3-c2ccc(C)cc2C)CC1
inactive: activity change, negative = inhibition [1] -10.6% | activity change, negative = inhibition [2] 7.48% | activity, negative = inhibition [3] -7.04% | Potency [4] > 20.6 µM

CC1(C)CC(=O)C(CCCN2C(=O)c3ccccc3C2=O)C(=O)C1
inactive: activity change, negative = inhibition [1] 8.1% | activity change, negative = inhibition [2] 2.72% | activity, negative = inhibition [3] 16.7% | Potency [4] > 20.6 µM

O=CN1CCN(C(=O)CN2C(=O)c3ccccc3C2=O)CC1
inactive: activity change, negative = inhibition [1] 10.2% | activity change, negative = inhibition [2] 11.9% | activity, negative = inhibition [3] 6.47% | Potency [4] > 20.6 µM

CCOC(=O)CSc1nc2sc3c(c2c(=O)[nH]1)CC(C)(C)OC3
inactive: activity change, negative = inhibition [1] 6.27% | activity change, negative = inhibition [2] 6.58% | activity, negative = inhibition [3] 4.32% | Potency [4] > 20.6 µM

CCN(CC)CCCN1C(=O)C(=O)/C(=C(/O)c2ccc(Cl)cc2)C1c1ccccn1 (configuration not stated)
inactive: activity change, negative = inhibition [1] -3.4% | activity change, negative = inhibition [2] 5.22% | activity, negative = inhibition [3] -0.716% | Potency [4] > 20.6 µM

O=C(Nc1cccnc1)c1cccnc1
inactive: activity change, negative = inhibition [1] 11.7% | activity change, negative = inhibition [2] -7.91% | activity, negative = inhibition [3] 4.68% | Potency [4] > 20.6 µM

Cc1c(/C(O)=C2/C(=O)C(=O)N(CCCN3CCOCC3)C2c2ccncc2)cnn1-c1ccccc1 (configuration not stated)
inactive: activity change, negative = inhibition [1] 5.29% | activity change, negative = inhibition [2] -3.84% | activity, negative = inhibition [3] 5.14% | Potency [4] > 20.6 µM

CCCCC(=O)Nc1c(O)c2ccccc2[nH]c1=O
inactive: activity change, negative = inhibition [1] 4% | activity change, negative = inhibition [2] -5.18% | activity, negative = inhibition [3] 1.28% | Potency [4] > 20.6 µM

CCN(CC)CCN1C(=O)C(=O)/C(=C(/O)c2c(C)[nH]c(C(=O)OC)c2C)C1c1cccc(OC)c1 (configuration not stated)
inactive: activity change, negative = inhibition [1] 1.88% | activity change, negative = inhibition [2] 3.77% | activity, negative = inhibition [3] 5.49% | Potency [4] > 20.6 µM
